# From PubChem BioAssay
# Calls of active or inactive are those of the source.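 The calls were made as follows, unless noted: active = fluorescence slope after compound addition differing from the mean of all screened samples at 99.7% confidence, in either direction; inactive = the rest.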
# Tests used:
# [1] = inhibitors of TNFa-induced NFkB p65 translocation, primary screen, imaging, HUVEC, MLSMR starter and 10KST1 sets (AID 438;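 active = inhibition above 20% together with a positive visual image hit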;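 also: compound added about 3h40 before a 20 min TNFalpha stimulation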;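 as to inhibition: signal is the nuclear over cytoplasmic p65 intensity ratio per well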); conditions: HUVEC TNFa-induced p65 nuclear translocation; cell count: measured here: nuclei count (cytotoxicity indicator), at 2.08 µM; inhibition: at 2 µM, stronger effect = higher value, 0% TNFa-plus-vehicle, 100% no-TNFa wells
# [2] = reduction of polyQ htt aggregates in cells – imaging, exon1htt(103Q)mCFP cells, high-content imaging, primary screen (AID 483;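 active = visual image review flags a hit and inhibition of aggregation exceeds 20%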;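 also: compound exposure lasted 3 days before fixation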;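 as to nuclei count: percent of the per-plate median nuclei count of sample wells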); conditions: exon1htt(103Q)mCFP cell line, aggregate imaging, at 2 µM; inhibition of aggregation: stronger effect = higher value; nuclei count: measured here: cell count, toxicity
# [3] = endothelial E-selectin expression blockers – imaging, HUVEC, immunofluorescence, MLSMR starter and 10KST1 sets, primary screen (AID 487;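 active = visually confirmed hit in the image check and inhibition above 20%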;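 as to inhibition: signal is fraction of cell area covered by stained E-selectin grains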;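 as to nuclei count: 100% = median nuclei count of all wells on the same plate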); conditions: HUVEC TNFalpha-induced E-selectin immunofluorescence imaging, at 2 µM; inhibition: stronger effect = higher value; nuclei count: measured here: cell number, toxicity
# [4] = target: Voltage-gated potassium channel subunit beta-2 (Rattus norvegicus) (UniProt P62483); assay: inhibitors of rat Kvbeta2 reductase activity – biochemical, NADPH fluorescence, primary screen (AID 622;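 active = fluorescence slope higher than the sample average by over 3 SD, cut at about -0.22 in these data, passing the limit was not always enough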;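 also: slope of raw intensity against log time taken from 70 to 1610 s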); conditions: recombinant KvBeta, 4-cyanobenzaldehyde reduction, at 10 µM, stronger effect = higher value
# [5] = target: Voltage-gated potassium channel subunit beta-2 (Rattus norvegicus) (UniProt P62483); assay: enhancers of rat Kvbeta2 NADPH turnover – biochemical, NADPH fluorescence, primary screen (AID 623;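 active = NADPH fluorescence slope more negative than the mean of all samples by about 3 SD, 99.7% confidence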;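 also: fluorescence intensity change per second fitted from 20 to 320 s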); conditions: Recombinant KvBeta, NADPH fluorescence decrease slope, 10 min; at 10 µM; stronger effect = lower value
# [6] = target: Alpha-2C adrenergic receptor (Homo sapiens) (UniProt P18825); assay: compounds altering alpha2C-coupled GIRK flux – cell-based, HEK293 alpha2C/GIRK1/2, thallium flux, primary screen (AID 624); conditions: thallium flux BTC fluorescence, at 10 µM, actives lie on both sides;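 also: slope of fluorescence ratio to pre-addition baseline per second over 15 to 24 s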
# [7] = blockers of RIG-like receptor reporter activation – cell-based, Sendai virus stimulus, luciferase, 10K MLSCN set, TLR/RLR signaling modifier project, primary screen (AID 602276;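 active = inhibition at or above 50% at 10 µM; inactive = inhibition below 50%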;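 also: firefly luciferase from ISG56 promoter only with Renilla not read in this screen; 0% = Sendai virus plus DMSO and 100% = medium plus DMSO without virus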); conditions: HEK293 RL24 IRF3 luciferase reporter, at 10 µM, stronger effect = higher value
# [8] = TLR3 IRF3 reporter activation blockers – cell-based, poly I:C stimulus, luciferase, 10K MLSCN set, primary screen (AID 602277;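 active = inhibition of the reporter signal at or above 50%; inactive = inhibition below 50%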); conditions: HEK293-TLR3 RL24 IRF3 luciferase reporter, at 10 µM, stronger effect = higher value
# Chain of Alpha-2C adrenergic receptor (Homo sapiens) (P18825 whole entry, looked up): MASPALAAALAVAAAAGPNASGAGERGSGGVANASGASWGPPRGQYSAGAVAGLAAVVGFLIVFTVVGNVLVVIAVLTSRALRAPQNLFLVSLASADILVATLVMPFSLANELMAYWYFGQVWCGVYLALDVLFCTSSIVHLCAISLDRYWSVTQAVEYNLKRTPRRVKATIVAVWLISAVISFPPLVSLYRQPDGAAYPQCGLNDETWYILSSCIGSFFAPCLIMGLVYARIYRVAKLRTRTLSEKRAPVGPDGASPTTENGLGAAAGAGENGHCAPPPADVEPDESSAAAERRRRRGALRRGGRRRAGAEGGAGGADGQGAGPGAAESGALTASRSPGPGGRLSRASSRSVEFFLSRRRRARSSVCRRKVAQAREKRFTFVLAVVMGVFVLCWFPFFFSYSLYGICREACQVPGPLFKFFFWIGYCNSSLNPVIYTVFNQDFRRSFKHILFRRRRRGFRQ
# Chain of Voltage-gated potassium channel subunit beta-2 (Rattus norvegicus) (P62483 whole entry, looked up): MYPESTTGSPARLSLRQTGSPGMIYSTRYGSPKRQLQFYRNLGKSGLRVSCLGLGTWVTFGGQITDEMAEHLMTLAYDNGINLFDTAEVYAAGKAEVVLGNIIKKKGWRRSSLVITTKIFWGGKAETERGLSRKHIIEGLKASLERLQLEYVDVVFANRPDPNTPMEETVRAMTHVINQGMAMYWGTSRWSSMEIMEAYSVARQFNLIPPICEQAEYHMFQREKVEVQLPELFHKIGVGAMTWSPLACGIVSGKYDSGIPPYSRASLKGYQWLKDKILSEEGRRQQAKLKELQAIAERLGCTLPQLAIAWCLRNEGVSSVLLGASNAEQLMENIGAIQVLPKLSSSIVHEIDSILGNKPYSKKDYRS
Structure (SMILES),cell count [1],inhibition [1],inhibition of aggregation [2],nuclei count [2] [%],inhibition [3],nuclei count [3] [%],fluorescence slope [4],NADPH fluorescence slope [5],slope [6],inhibition [7],inhibition [8]
CCn1c(SCC(=O)Nc2cc(C)on2)nc2sc3c(c2c1=O)CCCC3,470,-16.6% (inactive),4% (inactive),118,-26.9% (inactive),110,-0.4 (inactive),1.4e-06 (inactive),0.00722 (inactive),-5.69% (inactive),98.9% (active)
O=C(Nc1ccc2c(c1)C(=O)N(C1CCCCC1)C2=O)C1CCCO1 (stereo not drawn),269,-11.7% (inactive),9% (inactive),71.5,47.7% (inactive),43.2,-0.0454 (active),6.1e-06 (inactive),0.00452 (inactive),-7.34% (inactive),-20.5% (inactive)
Cc1cc2c(c(=O)n1C)C(Cc1ccccc1)C(C#N)=C(N)O2 (stereo not drawn),620,-20.7% (inactive),24.9% (inactive),99.1,-61.8% (inactive),117,-0.322 (inactive),-3.8e-05 (inactive),0.00445 (inactive),9.72% (inactive),14.5% (inactive)
Cn1c(C(=O)NCCC2=CCCCC2)cc2c(=O)n3ccccc3nc21,261,31.6% (active),5.6% (inactive),92.2,46.7% (inactive),71.3,-0.128 (active),1.2e-05 (inactive),0.00542 (inactive),-27.5% (inactive),-62% (inactive)
CCN(CC)C(=O)Cn1ncc2c1-c1ccccc1OC2,597,0.5% (inactive),-64.7% (inactive),102,-54.6% (inactive),123,-0.588 (inactive),-4.7e-05 (inactive),0.00665 (inactive),7.79% (inactive),16.3% (inactive)
CC(=O)c1ccc(OCC(O)CN2CCN(Cc3ccc4c(c3)OCO4)CC2)cc1 (stereo not drawn),522,4.5% (inactive),-3.8% (inactive),87.9,-33.9% (inactive),108,-0.536 (inactive),-4.2e-05 (inactive),0.0062 (inactive),11.6% (inactive),40.6% (inactive)
O=c1c2cc3ccccc3n2cnn1Cc1ccccc1F,345,-8.5% (inactive),29.9% (inactive),89.6,-105% (inactive),108,-0.51 (inactive),3.1e-05 (inactive),0.00758 (inactive),-21.7% (inactive),-7.8% (inactive)
O=C(CCCn1c(=S)[nH]c2cc3c(cc2c1=O)OCO3)N1CCN(c2ccccc2F)CC1,402,-9.1% (inactive),-7.6% (inactive),99.5,0.1% (inactive),112,-0.501 (inactive),-4.7e-05 (inactive),0.00637 (inactive),8.7% (inactive),-6.98% (inactive)
O=C(COC(=O)CCc1c[nH]c2ccccc12)NC1CCS(=O)(=O)C1 (stereo not drawn),473,4.7% (inactive),-7.7% (inactive),101,-70.8% (inactive),113,-0.57 (inactive),-1.6e-05 (inactive),0.00772 (inactive),4.42% (inactive),-2.03% (inactive)
Cc1ccc2c(c1)-c1c(cnn1CC(=O)NC(C)CCc1ccco1)CO2 (stereo not drawn),799,4.6% (inactive),-8% (inactive),119,-62.3% (inactive),125,-0.577 (inactive),-2e-05 (inactive),0.00658 (inactive),11.5% (inactive),29.3% (inactive)
O=C(Cn1ncc2c(=O)oc3ccccc3c21)Nc1nc2ccccc2s1,313,-0.7% (inactive),1.3% (inactive),96.3,-282% (inactive),90.7,-0.537 (inactive),-8.1e-05 (inactive),0.00615 (inactive),15.6% (inactive),17% (inactive)
O=C(Nc1cccc(NC(=O)c2ccco2)c1)c1ccc2c(c1)OCO2,696,-6.1% (inactive),-10.2% (inactive),108,-70.1% (inactive),121,-0.418 (inactive),2.7e-06 (inactive),0.00264 (inactive),7.09% (inactive),-29.5% (inactive)
Cc1cc2c(=O)n(Cc3ccco3)c(SCC(=O)NCc3ccco3)nc2s1,502,3.1% (inactive),3.2% (inactive),84,-50% (inactive),82.5,-0.393 (inactive),1.9e-05 (inactive),0.00738 (inactive),14.9% (inactive),17.7% (inactive)
COC(=O)c1ccc(C(=O)OC)c(NC(=O)Nc2ccc3c(c2)OCO3)c1,279,-7.1% (inactive),2.1% (inactive),94.2,-15.8% (inactive),95.1,-0.417 (inactive),7.6e-06 (inactive),0.00311 (inactive),-24.9% (inactive),-44.2% (inactive)
Nc1[nH]nc2nc(N3CCCC3)nc(-c3ccccc3)c12,341,-9.5% (inactive),20.6% (inactive),60.5,-53% (inactive),117,-0.477 (inactive),-3.4e-05 (inactive),0.00548 (inactive),11.8% (inactive),18.8% (inactive)
Cc1nc(C)c2c(c1C(F)(F)F)-c1ccccc1C2(F)F,397,3.9% (inactive),-0.1% (inactive),108,-30.7% (inactive),107,-0.454 (inactive),-8.2e-06 (inactive),0.00655 (inactive),-9.52% (inactive),98.9% (active)
c1cc(C(c2nnnn2C2CCCC2)N2CCOCC2)ccn1 (stereo not drawn),392,-7.3% (inactive),27.3% (inactive),78.3,38.6% (inactive),97.3,-0.522 (inactive),2.4e-05 (inactive),0.00524 (inactive),18.3% (inactive),21.2% (inactive)
CCCn1c(SCC(=O)N2CCc3ccccc3C2)nc2c1c(=O)n(C)c(=O)n2C,430,-9.2% (inactive),-13.1% (inactive),115,-47.7% (inactive),117,-0.303 (inactive),8.7e-06 (inactive),0.00547 (inactive),2.01% (inactive),-39% (inactive)
Cc1ccc2c(c1)C(N1CCCC1=O)CC(c1ccco1)N2 (stereo not drawn),343,0% (inactive),14.5% (inactive),94.2,-7.7% (inactive),106,-0.407 (inactive),3.1e-05 (inactive),0.00529 (inactive),-30.3% (inactive),98.9% (active)
CN(C1CCCCC1)S(=O)(=O)c1ccc(S(=O)(=O)N2CCCC2)cc1,737,-10.5% (inactive),-9.6% (inactive),100,-78.3% (inactive),126,-0.432 (inactive),-2.1e-05 (inactive),0.00521 (inactive),16.1% (inactive),21.2% (inactive)
CCC(C)(C)NC(=O)CN(C(=O)c1snc(C(N)=O)c1N)c1ccc2c(c1)OCO2,688,-7.3% (inactive),0.7% (inactive),103,-39.8% (inactive),120,-0.517 (inactive),3.3e-05 (inactive),0.00589 (inactive),13.1% (inactive),14.6% (inactive)
C=CCn1c(COc2cccc(C)c2)nnc1SCC(=O)NC(=O)NCc1ccco1,365,-10.6% (inactive),23.8% (inactive),86.7,6.1% (inactive),113,-0.405 (inactive),3.1e-05 (inactive),0.00673 (inactive),16.1% (inactive),30.1% (inactive)
CC1CCCN(S(=O)(=O)c2ccc(C(=O)Nc3nnc(-c4ccccc4Cl)o3)cc2)C1 (stereo not drawn),687,-2.8% (inactive),10.5% (inactive),111,-16.5% (inactive),110,-0.468 (inactive),-2.3e-05 (inactive),0.0065 (inactive),22.7% (inactive),25.9% (inactive)
CCOc1ccccc1N1C(=O)c2ccc(C(=O)Nc3cccnc3)cc2C1=O,594,0.8% (inactive),1.8% (inactive),105,-38.7% (inactive),109,-0.482 (inactive),1.2e-05 (inactive),0.00693 (inactive),11.8% (inactive),21% (inactive)
CCOC(=O)c1c(NC(=O)OC)sc2c1CCC2,496,-0.5% (inactive),9.3% (inactive),82.8,-35.7% (inactive),125,-0.535 (inactive),-1.5e-05 (inactive),0.00667 (inactive),7.95% (inactive),15.6% (inactive)
CCOc1ccc2c(c1)n(CO)c(=S)n2CO,677,-26.5% (inactive),4.4% (inactive),68.8,15.1% (inactive),105,-0.498 (inactive),-4.8e-05 (inactive),0.00378 (inactive),16.9% (inactive),19.4% (inactive)
O=C(Nc1ccc(F)cc1)N(Cc1ccco1)Cc1cc2cc3c(cc2[nH]c1=O)OCO3,473,4.5% (inactive),6.1% (inactive),96.6,15.9% (inactive),102,-0.418 (inactive),-2e-05 (inactive),0.0056 (inactive),-8.59% (inactive),-15.6% (inactive)
CC1=C(C(=O)NCc2ccccn2)C2(CCC(C)CC2)OC1=O (stereo not drawn),759,-5% (inactive),16.1% (inactive),91.3,19.6% (inactive),110,-0.521 (inactive),-2.4e-05 (inactive),0.00608 (inactive),12.1% (inactive),26.9% (inactive)
